From PubChem BioAssay
Shown are actives, neighbours in structure and some others; about 3.2% of the full set was active somewhere.
VDR inhibitor = blocks the human vitamin D receptor. P11473. VDR-SRC2-3 peptide fluorescence polarization, 2 h. Potency, µM, inactives show max response, negative = inhibition, most hits filed as inhibitors. 400,000 compounds, 0.93% hits; further: potency means the concentration at half of the fitted maximal effect
Target sequence (P11473 whole entry, looked up): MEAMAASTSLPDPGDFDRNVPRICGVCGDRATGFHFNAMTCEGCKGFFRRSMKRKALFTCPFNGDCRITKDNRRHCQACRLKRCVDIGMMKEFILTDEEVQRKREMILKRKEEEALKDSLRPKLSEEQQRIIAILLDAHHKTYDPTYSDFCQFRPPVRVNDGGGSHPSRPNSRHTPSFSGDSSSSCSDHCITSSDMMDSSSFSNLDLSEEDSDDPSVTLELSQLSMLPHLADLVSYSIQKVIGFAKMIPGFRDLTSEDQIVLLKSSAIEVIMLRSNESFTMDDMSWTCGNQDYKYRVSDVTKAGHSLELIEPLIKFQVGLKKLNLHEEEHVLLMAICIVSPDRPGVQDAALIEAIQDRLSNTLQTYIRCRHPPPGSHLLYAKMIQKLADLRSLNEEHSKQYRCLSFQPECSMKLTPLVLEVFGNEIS
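The screen uses fluorescence polarization to detect compounds that interfere with recruitment of the SRC2-3 coactivator peptide to VDR; plates are read after 2 h at room temperature.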
USP2a inh = inhibitors of human ubiquitin-specific protease USP2a. USP2 core, Ub-CHOP2 coupled fluorogenic reporter, 485/531. Potency, µM (titrated, usually from 38.3 µM), without a hit: at the highest dose activity change, negative = inhibition, usual class: inhibitors. 330,000 compounds, 0.01% hits. AID 463254;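 further: potency means the concentration at half of the fitted maximal effect; plate controls were DMSO wells for no effect and full inhibition by NEM control for full effect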
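USP2 core (10nM final) preincubated 30min RT with compound in 20mM Tris-HCl pH 8.0, 2mM CaCl2, 2mM beta-mercaptoethanol, 0.05% CHAPS; 25nM Ub-CHOP2 plus 25nM reporter substrate added, fluorescence (Ex485/Em531) read after 60min.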
PLK1 PBD block = blocks phosphopeptide binding to human PLK1 polo-box domain | Potency, µM, for the others: max response, negative = inhibition, hits mostly inhibitors | Plk1 PBD binding of FITC phosphopeptide, fluorescence polarization | P53350 | 360,000 compounds, 2.8% hits; further: potency means the concentration at half of the fitted maximal effect; series mostly up to about 57 µM; nearly all actives have a fitted effect of over 65% in size
GALK inh = inhibitors of human galactokinase. Purified GALK, Kinase-Glo residual ATP luminescence. Potency, µM (top dose mostly 57.5 µM), for the others: at the highest dose activity change, negative = inhibition, most hits filed as inhibitors. 270,000 compounds, 0.007% hits. AID 1868; further: potency means the concentration at half of the fitted maximal effect
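5 nM enzyme, 35 uM ATP, 100 uM galactose, 20 mM HEPES pH8.0, 5 mM MgCl2; 1 h RT; residual ATP by Kinase-Glo Plus luminescence, qHTS format.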
USP1 inh = blocks the human USP1/UAF1 deubiquitinase complex. O94782. Potency, µM (highest dose often 57.1 µM), without a hit: at the highest dose activity change, negative = inhibition, usual class: inhibitors. 390,000 compounds, 0.23% hits. recombinant USP1/UAF1, Ub-Rhodamine cleavage fluorescence; further: potency means the concentration at half of the fitted maximal effect; nearly all actives have a fitted effect of over 60% in size
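Step one: compound is pinned into 1nM USP1/UAF1 in HEPES pH 7.8 buffer with TCEP. Step two: 15 min room-temperature incubation. Step three: Ub-Rho (150nM final) starts cleavage, tracked by fluorescence over six one-minute reads.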
FBPA coupling cs = coupling enzyme interference in Giardia aldolase counter-screen | coupling enzyme system counterscreen, AmpLite Red fluorescence | activity change, negative = inhibition, % at 58.2 µM, hits read low | 290,000 compounds, 0.67% hits; in the data active means activity change below about -30%
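Compounds tested against the coupling enzymes alone at 57.5 uM final; readout was AmpLite Red fluorescence (525/598 nm) after 20 min at RT.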
TbPYK inh = Trypanosoma brucei pyruvate kinase inhibition, cherry-pick confirmation; Potency, µM (top dose mostly 76.9 µM), for the others: at the highest dose activity change, negative = inhibition, most hits filed as inhibitors; shares compounds with PLK1 PBD block; recombinant TbPYK, Kinase-Glo ATP luminescence; 890 compounds, 67% hits; AID 720569; further: potency means the concentration at half of the fitted maximal effect; nearly all actives have a fitted effect of over 70% in size
TbPYK ADP-Glo = orthogonal confirmation of Trypanosoma brucei pyruvate kinase inhibitors. recombinant TbPYK, ADP-Glo luminescence, 60 min. AID 720584. Potency, µM (titrated, usually from 76.9 µM), for the others: at the top dose activity change, negative = inhibition, usual class: inhibitors. 890 compounds, 62% hits. shares compounds with PLK1 PBD block; further: potency means the concentration at half of the fitted maximal effect; nearly all actives have a fitted effect of over 75% in size
Active calls of the source: *; u = inconclusive; x = no result shown. Unless noted, the call rests on the fitted dose curve; in most records, active means well fitted curve in the direction sought with a large enough effect; inconclusive means small, poorly fitted or top-dose-only effect, or another doubt; inactive means no such curve, though single readings can be large; an effect the other way counts as inactive or inconclusive. Unless noted, on the % scale 0 is the no-effect control and ±100 the full control effect.

SMILES	VDR inhibitor	USP2a inh	PLK1 PBD block	GALK inh	USP1 inh	FBPA coupling cs	TbPYK inh	TbPYK ADP-Glo
Cc1cc(Cl)ccc1OCC(=O)NCCOc1nc(N2CCCCC2)nc(N2CCOCC2)n1	-1%	3%	-2%	-1%	-9%	4	x	x
N#Cc1c2c(c(NCc3ccco3)n3c1nc1ccccc13)CCC2	1%	-1%	-28%	0%	-15%	-22	x	x
CC1COCC(C)N1C1=C(Cl)C(=O)c2ccccc2C1=O (stereo unspecified)	u	x	13µM*	x	-15%	x	u	u
Cc1csc(N=Nc2ccc(N(C)C)cc2)[n+]1[O-]	x	x	-2%	x	-26%	x	18µM*	12%
COc1ccc(C(=O)Nc2nnc(-c3ccccc3)s2)cc1	14%	1%	5%	0%	-14%	1	x	x
COc1cc(O)cc(/C=C/c2ccccc2)c1	8%	x	-18%	x	-16%	0	x	x
Cc1ccc(N2OC3C(=O)NC(=O)C3C2c2ccco2)cc1 (stereo unspecified)	-9%	4%	-4%	-2%	u	3	x	x
CC(=O)/C(=N\Nc1ccc(Cl)cc1Cl)Sc1nnc(-c2ccccc2)n1-c1ccccc1	-12%	-1%	-9%	-3%	-16%	-1	u	14µM*
CC1Cc2cc(S(=O)(=O)NCCC(=O)NCc3ccc(F)cc3)ccc2N1C(=O)C1CC1 (stereo unspecified)	5%	-2%	17%	-3%	-8%	3	x	x
O=C1C=CC(=O)N1CCCCCCN1C(=O)C=CC1=O	3.2µM*	0%	3.4µM*	0%	-9%	6	7.1µM*	7.1µM*
COc1ccc(OC)c(NC(=O)c2ccccc2N(Cc2ccccc2)S(C)(=O)=O)c1	-3%	8%	-9%	-1%	-15%	-1	8.9µM*	14µM*
O=S(=O)(NCCC(c1ccc(F)cc1)c1ccco1)c1ccccc1 (stereo unspecified)	u	-4%	21µM*	0%	-22%	1	-3%	-5%
CCn1cc(C(=O)NC2CCCCCC2)c2cc(OC)c(OC)cc2c1=O	6%	3%	-3%	-5%	-21%	4	x	x
O=C(Nc1ccc(Nc2ccccc2)cc1)C(Cl)Cl	5%	1%	-9%	1%	-27%	0	x	x
NC(=O)c1sc2nc(N3CCOCC3)c3c(c2c1N)CCCC3	-14%	6%	27µM*	-3%	-5%	0	11µM*	10µM*
Oc1ccc(/C=N/Nc2ccnc3cc(Cl)ccc23)cc1O	-7%	-3%	-12%	-26%	u	-8	x	x
CCOC(=O)CSc1nc2sc(C)c(C)c2c(=O)[nH]1	-5%	2%	0%	1%	-8%	-8	x	x
O=C(O)/C=C/c1cn(Cc2ccccc2)nc1-c1ccccc1	0%	1%	-4%	2%	2%	2	x	x
O=C(c1ccco1)N1CCC2CC1c1c(Cl)cccc12 (stereo unspecified)	x	x	-11%	x	-23%	x	x	x
O=C(N/N=C/c1ccc(N2CCOCC2)o1)c1cccc(C(F)(F)F)c1	25µM*	1%	-8%	-1%	-14%	-6	u	35µM*
Cc1oc2c(O)c(O)ccc2c(=O)c1-c1ccccc1	6%	1%	-8%	2%	u	-12	x	x
CC1(C(=O)NCCC(F)(F)F)Cc2c(-c3cccc(C(N)=O)c3)ccnc2O1 (stereo unspecified)	x	x	-12%	x	x	x	6%	-2%
COC(=O)/C(=N\Nc1ccccc1)Sc1nnc(-c2ccc(OC)cc2)n1C	-4%	4%	-4%	0%	-9%	11	18µM*	18µM*
CCCNC(=O)N(C)C[C@@H]1Oc2ncc(-c3ccncc3)cc2C(=O)N([C@H](C)CO)C[C@@H]1C	x	x	-13%	x	-26%	x	22µM*	32µM*
CCn1c(C)cc(C(=O)COC(=O)c2ccccc2[N+](=O)[O-])c1C	-16%	2%	3%	x	-18%	x	u	3%
SMILES	VDR inhibitor	USP2a inh	PLK1 PBD block	GALK inh	USP1 inh	FBPA coupling cs	TbPYK inh	TbPYK ADP-Glo
Clc1nssc1=Nc1nncs1	5.6µM*	-1%	2.4µM*	x	-23%	x	2µM*	5µM*
CC(SC1=NCCS1)C(=O)Nc1nnc(-c2ccc(Cl)cc2)s1 (stereo unspecified)	-22%	1%	0%	-1%	-17%	5	x	x
CC(C)Sc1nnc(CNC(=O)C23CC4CC(CC(C4)C2)C3)n1C1CCCCC1	2%	1%	-4%	0%	-18%	-2	5.6µM*	11µM*
CCOC(=O)C1=C(CC)Nc2ccccc2N/C1=N\S(=O)(=O)c1ccc2ccccc2c1	32%	-4%	-14%	9%	-24%	5	x	x
O=C(CN1C(=O)C2CC=CCC2C1=O)Nc1ccc(Br)cc1 (stereo unspecified)	0%	1%	-5%	6%	-19%	x	x	x
CCOCCCNC(=O)c1c(N)n(-c2ccc(S(N)(=O)=O)cc2)c2nc3ccccc3nc12	10%	1%	-2%	-3%	-19%	3	x	x
Cc1ccc(S(=O)(=O)NNC(=O)C2COc3ccccc3O2)cc1 (stereo unspecified)	3%	3%	-1%	0%	-21%	4	x	x
Cc1snc(SCC(=O)c2ccc([N+](=O)[O-])cc2)c1C#N	u	2%	9.5µM*	0%	-19%	-2	18µM*	20µM*
Cc1ccc(S(=O)(=O)N/N=C/c2ccc(O)cc2O)cc1[N+](=O)[O-]	1%	1%	u	-1%	4%	16	x	x
CCN(CC)C(=O)CSC1=C(C#N)C(c2cccs2)C=C(C)N1 (stereo unspecified)	4%	-1%	u	8%	-7%	1	14µM*	14µM*
Cc1[nH]n(-c2cccc(Cl)c2)c(=O)c1-c1ccccc1	-2%	2%	-14%	-1%	-14%	4	x	x
CCOC(=O)C1=C(C)N=c2s/c(=C/c3cccc([N+](=O)[O-])c3O)c(=O)n2C1c1cc(OC)c(OC)c(OC)c1 (stereo unspecified)	u	1%	27µM*	x	-18%	2	32µM*	u
Cc1cc(Nc2nnnn2-c2ccccc2)n(-c2ccc(Cl)cc2)n1	-3%	-17%	-11%	-4%	1%	0	x	x
CC(=O)NC(Cc1ccc(C)cc1)C(=O)NC1CCN(C(=O)c2ccc([N+](=O)[O-])cc2)CC1 (stereo unspecified)	-16%	1%	-21%	1%	6%	-1	x	x
O=C(CC(=O)c1ccccc1)c1ccccc1	-14%	x	-8%	x	1%	0	x	x
